High-throughput results deposited in PubChem by several laboratories.
MCL1-BIM inh – inhibitors of MCL1 binding to BIM-BH3, primary screen, biochemical, fluorescence polarization; actives 0.68% (n = 320,000); GST-MCL1 / FITC-Bim-BH3 fluorescence polarization; inhibition, % at 10.9 µM; AID 2057, 2009;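 active = inhibition above the mean inhibition of all tested compounds plus 3 SD, set per campaign, cut at about 40% in these data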;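 also: higher means more loss of mP so more displacement of Bim peptide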
Target sequence (Q07820 whole entry, looked up): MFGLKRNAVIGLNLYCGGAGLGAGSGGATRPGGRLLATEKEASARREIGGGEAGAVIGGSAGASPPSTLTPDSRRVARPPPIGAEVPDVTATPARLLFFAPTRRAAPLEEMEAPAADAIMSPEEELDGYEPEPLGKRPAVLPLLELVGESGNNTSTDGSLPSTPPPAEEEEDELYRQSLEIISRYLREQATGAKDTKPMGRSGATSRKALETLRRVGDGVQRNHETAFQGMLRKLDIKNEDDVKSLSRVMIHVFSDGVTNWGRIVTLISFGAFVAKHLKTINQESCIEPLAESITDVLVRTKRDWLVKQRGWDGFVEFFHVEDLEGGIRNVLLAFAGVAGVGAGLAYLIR
E coli Lon inh – inhibitors of E. coli Lon protease, primary screen, biochemical, fluorescence polarization | purified E. coli Lon protease | inhibition, % at 7.94 µM | actives 0.42% (n = 360,000) | AID 602123, 2011; in the data active = inhibition above about 13%, passing the limit was not always enough
BCLXL inh – inhibitors of human Bcl-xL, primary screen, biochemical, fluorescence polarization, HTS | Bcl-2-like protein 1 (Homo sapiens), Q07817 | GST-Bcl-xL / FITC-Bim BH3 peptide fluorescence polarization | inhibition, % at 10.9 µM | actives 0.7% (n = 320,000) | AID 2129, 2009;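 active = inhibition above the mean of all tested compounds plus 3 SD, cutoff set per campaign, cut at about 30% in these data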;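 also: inhibitors lower millipolarization by displacing the labeled peptide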
Target sequence (Q07817 whole entry, looked up): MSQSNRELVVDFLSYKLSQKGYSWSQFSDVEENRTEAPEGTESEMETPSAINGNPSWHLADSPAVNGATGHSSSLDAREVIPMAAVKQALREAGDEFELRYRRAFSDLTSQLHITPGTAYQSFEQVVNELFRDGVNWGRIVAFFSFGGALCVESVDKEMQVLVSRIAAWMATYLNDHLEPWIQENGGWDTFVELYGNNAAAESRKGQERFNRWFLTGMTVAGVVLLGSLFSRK
GLD-1 RNA inh – GLD-1/TGE RNA complex disruptors, primary screen, biochemical, fluorescence polarization | Female germline-specific tumor suppressor gld-1 (Caenorhabditis elegans), Q17339 | purified GLD-1 + fluorescein TGE RNA | inhibition, % at 5.96 µM | actives 0.44% (n = 320,000);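 active = percent inhibition above a per-plate cutoff, the plate mean of test compounds plus 3 SD, cut at about 30% in these data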
MEX-5 binding – MEX-5 zinc finger RNA-binding disruptors – biochemical, C. elegans, fluorescence polarization, MLPCN library, primary screen | Zinc finger protein mex-5 (Caenorhabditis elegans), Q9XUB2 | MEX-5/FITC-TCR2 RNA binding; hits give low values | activity score (negative = inhibition of binding), % at 10 µM | actives 0.38% (n = 300,000) | AID 1832, 2009;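 active = inhibition past about -25% in most replicates, and total fluorescence under double the plate's negative control median, limit read from the data; inconclusive = replicates evenly split on the limit, or fluorescence at least double controls; inactive = too little inhibition in most replicates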
A number is an active result; - = inactive; ? = inconclusive; . = not tested or not shown. Most compounds without a hit are left out; they make up all but 1.4% or so of the library.

SMILES | MCL1-BIM inh | E coli Lon inh | BCLXL inh | GLD-1 RNA inh | MEX-5 binding
NC(=O)/C(=C\c1ccco1)NC(=O)c1ccc(Br)o1 | 42 | - | 37 | - | -
CCn1c(C)cc(/C=C2/NC(=O)N(c3ccccc3)C2=O)c1C | - | - | 30.8 | - | -
CCOc1ccccc1NC(=O)CN(C)S(=O)(=O)c1cnc[nH]1 | - | - | - | - | -
NC(=O)CN1C(=O)C(=O)N(Cc2ccc(Cl)cc2)C1=O | - | - | - | - | -
COc1ccc(-c2nc(N)nc(C)c2Oc2ccccc2Br)c(O)c1 | - | - | 42.0 | - | .
COc1cccc(-n2c([S-])c(C(=O)Nc3ccc(S(=O)(=O)N4CCOCC4)cc3)[n+]3cc(C(N)=O)ccc23)c1 | - | - | 35.7 | - | -
O=C(O)c1cc(-c2ccc(/C=N/Nc3ccc([N+](=O)[O-])cn3)o2)ccc1Cl | . | - | . | . | -71.6
COc1ccc(NC(=O)c2cc(S(=O)(=O)N3CCCC3)ccc2C)cn1 | 41.9 | - | 34.7 | - | .
CCOc1cc(/C=C2/NC(=O)N(Cc3ccccc3F)C2=O)ccc1O | - | - | - | - | -
O=C(C1=NN(c2ccccc2)C2C(=O)N(c3cccc(Cl)c3)C(=O)C12)c1ccccc1 (configuration not stated) | - | - | 32 | - | .
O=C(CC1C(=O)NCCN1Cc1c(F)cccc1Cl)NCCCOc1cccnc1 (configuration not stated) | - | - | - | - | -
O=C(Cc1csc(Nc2nc(=S)[nH]c3ccccc23)n1)N1CCN(c2cccc(C(F)(F)F)c2)CC1 | - | - | - | - | -
COc1ccccc1NC(=S)NNC(=O)c1cc(C)n(C)n1 | - | - | - | - | -26
CCN(CC)S(=O)(=O)c1ccc(N2CCOCC2)c(NC(=O)CN2C(=O)NC3(CCCC3)C2=O)c1 | . | - | . | . | .
CC(C)c1ccc(Nc2c([N+](=O)[O-])c(=O)n(C)c3ccccc23)cc1 | - | - | - | - | -
Cc1c(C)n(Cc2ccccc2)c2ncnc(NCCCO)c12 | - | - | - | - | -
OCCCNc1ncnc2sc3c(c12)CCN(Cc1ccccc1)C3 | - | - | - | - | -27.8
Cc1onc(-c2c(F)cccc2Cl)c1C(=O)OCC(=O)Nc1cccc(S(=O)(=O)N(C)C)c1 | . | - | . | . | .
CC(=O)C(=Nc1ccccc1Cl)NNc1ccc(Cl)cc1 | - | - | 30.6 | - | -
CCOCCCNc1nc2nc3ccc(C)cn3c(=O)c2cc1C(=O)NCC1CCCO1 (configuration not stated) | - | - | - | - | -34.0
COc1ccc(OC)c(NCCN2C(=O)c3ccccc3C2=O)c1 | . | - | . | . | .
COc1ccc(Cl)cc1-c1cc(C(=O)NCc2ccc(F)cc2)[nH]n1 | . | - | . | . | .
COc1ccc(OC)c(NC(=O)C2CCN(S(=O)(=O)c3c(C)noc3C)CC2)c1 | - | - | - | 62.6 | -
c1cc(Nc2cccc3nccnc23)c2nccnc2c1 | - | - | - | - | -29.2
O=C(C1=NN(c2ccccc2)C2C(=O)N(c3ccc(Cl)cc3)C(=O)C12)c1ccccc1 (configuration not stated) | - | - | 46 | - | .
SMILES | MCL1-BIM inh | E coli Lon inh | BCLXL inh | GLD-1 RNA inh | MEX-5 binding
CC(C)OCC(O)CN1CCN(CCN2C(=O)c3cccc4cccc(c34)C2=O)CC1 (configuration not stated) | - | - | - | - | -59.3
CCN(CC)S(=O)(=O)c1ccc(C(=O)OCCN2C(=O)c3cccc4c(N5CCOCC5)ccc(c34)C2=O)cc1 | - | - | - | - | ?
Cn1c(C(=O)NCCCN2CCOCC2)cc2c(=O)n(C)c3ccccc3c21 | - | - | - | - | -41.7
CC(=O)N(C1=C(Cl)C(=O)c2ccccc2C1=O)C1CCCCC1 | - | - | - | - | -48.2
CC(C)C(NC(=O)/C(=C/c1ccco1)NC(=O)c1ccc(Br)o1)C(=O)O (configuration not stated) | 45 | - | 35 | - | -
COCCNC(=O)CCC(=O)NNc1nc2ccccc2c2nc(C)nn12 | - | - | - | - | -44.7
O=C(CO/N=C/c1ccccc1)Nc1c(F)c(F)c(F)c(F)c1F | - | - | - | - | -
Fc1ccccc1N1CCN(c2nc3ccccc3n3nnnc23)CC1 | 52 | - | 36 | - | -
Cc1ccc(NC(=S)Nc2ccccn2)cc1C | - | - | - | - | -
CCCNC(=O)CCn1nc(-c2ccc(C)cc2)c2ccccc2c1=O | - | - | 34 | - | -
O=C(c1cccn2c(=O)c3cc4ccccc4cc3nc12)N1CCN(c2ccccc2)CC1 | - | . | 32.7 | - | -
O=C(O)CSc1cc(NS(=O)(=O)c2cccc([N+](=O)[O-])c2)c2ccccc2c1O | . | - | . | . | -66
Cc1ccc(-c2cc(C(=O)Nc3cc(C)on3)no2)cc1 | - | - | 37.3 | 47.4 | -
O=C(O)/C(=C/c1ccco1)NC(=O)c1ccc(Br)o1 | - | - | - | - | -
CCN(C(=O)c1c(C)cc(=O)oc1C)c1ccc2c(c1)OCO2 | - | - | - | - | -
Cc1ccc(C(=O)CSc2ncn[nH]2)cc1 | - | - | - | - | -
Cc1[nH]nc2c1C(c1ccc(F)cc1)C(C#N)=C(N)O2 (configuration not stated) | - | - | - | - | -
Cc1ccc2c(c1)CC1(CN2C)C(=O)OC2(CCCCC2)OC1=O | - | - | 32.6 | - | -
CC(=O)NCCNc1ccc([N+](=O)[O-])cc1C#N | - | - | - | - | -41
COc1ccccc1NC(=O)/C(C#N)=C/c1cc([N+](=O)[O-])ccc1N1CCCC1 | - | - | - | - | -83
CC(=O)c1ccc2c(c1)C1C=CCC1C(c1ccc(S(=O)(=O)N3CCOCC3)cc1)N2 (configuration not stated) | - | - | - | - | .
CNCc1ccccc1Sc1cc(O)ccc1O | 42 | - | 32 | - | .
CCOc1ccc(-c2nc(N)ncc2Oc2ccc(OC)cc2)c(O)c1 | - | - | - | - | -
CCCCC1=CC2=CC(=O)C(C)(OC(=O)c3cnc4ccccc4n3)C(=O)C2=CO1 (configuration not stated) | 96 | . | 64 | 97 | ?
CC(=O)c1c(CSc2ccccc2)oc2ccc(O)c(CN(C)C)c12 | - | - | - | - | -
O=C(C1CCC(CNS(=O)(=O)c2ccccc2)CC1)N1CCCCC1 (configuration not stated) | - | - | - | - | -
